# Source: PubChem (several laboratories)
# Only some compounds are listed: those with a hit (about 4.5% of all), similar ones and a draw of the others.
# tim10-1 inh: growth inhibitors of tim10-1 mutant yeast, primary screen, luminescence, uHTS. S. cerevisiae tim10-1 ts strain growth, BacTiter-Glo, 24 h. 330,000 tested, 2.2% active. inhibition, % at 20 µM. AID 463190, 2010;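 active = inhibition of at least 40%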;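 note: mutant grown at 25 °C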
# tim23-1 inh: growth inhibitors of tim23-1 mutant yeast, primary screen, luminescence, uHTS | AID 463212, 2010 | inhibition, % at 20 µM | 330,000 tested, 1.3% active | S. cerevisiae tim23-1 growth, BacTiter-Glo luminescence, 24 h;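 active = growth inhibition of the mutant yeast at or above 50%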;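 note: temperature-sensitive mutant grown at 25 °C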
# NLRP3 yeast inh: NALP3 inflammasome inhibitors in reconstituted yeast, primary screen, luminescence, uHTS; Yeast reconstituted NLRP3/ASC/caspase-1, beta-gal luminescence, 24 h; inhibition, % at 10 µM; 330,000 tested, 0.39% active; AID 2825, 2010;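 active = inhibition of 50% or more; inactive = inhibition below 50%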
# PfHsp90 yeast 2: growth inhibition of PfHsp90-expressing yeast, primary screen, antimalarial PfHsp90 inhibitor project, S. cerevisiae, BacTiter-Glo luminescence, single point, set 2; BacTiter-Glo ATP, 48 h; yeast lacking PDR1 and PDR3 efflux regulators; inhibition, % at 9.4 µM; 310,000 tested, 0.32% active; AID 504621, 2011;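 active = every replicate shows inhibition above about 80%, whatever the replicate mean, limit read from the data; inconclusive = mean inhibition reaches the set limit but some replicate falls short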
# TIM10 inh: growth inhibitors of isogenic TIM10 control yeast, primary screen, counter-screen for tim10-1 yeast inhibitor project, luminescence, uHTS. S. cerevisiae TIM10 strain growth, BacTiter-Glo luminescence, 24 h. inhibition, % at 10 µM. 330,000 tested, 1.4% active. AID 463195, 2010;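 active = inhibition of 40% or more at the single tested concentration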;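 note: wild-type TIM10 isogenic control strain grown at permissive 25 °C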
# SKKanGAS inh: S. pyogenes SKKanGAS growth inhibitors in kanamycin, primary screen, streptokinase expression inhibitor project, SKKanGAS strain, BacTiter-Glo luminescence. inhibition, % at 7.5 µM. AID 1662, 2009. 6 h. 300,000 tested, 1.3% active;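 active = mean replicate score, as percent of positive control median, at least 50; inconclusive = mean below 50 but one replicate at or above 50; inactive = mean and every replicate below 50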;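 note: strain carries kanamycin resistance gene driven by streptokinase promoter and grows in 40 µg/ml kanamycin; loss of luminescence reflects streptokinase promoter inhibition or plain growth inhibition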
# A number is an active result; . = inactive; ? = inconclusive; / = no result shown.
SMILES,tim10-1 inh,tim23-1 inh,NLRP3 yeast inh,PfHsp90 yeast 2,TIM10 inh,SKKanGAS inh
O=C(Cn1cnc([N+](=O)[O-])c1)c1ccc(Cl)cc1,.,.,.,.,.,.
O=S(=O)(Nc1nccs1)c1ccc(Nc2nnc(-c3ccccc3)c3ccccc23)cc1,.,.,.,.,.,103.2
CCc1cccc(NC(=O)CCCn2nc(CC)n3c(cc4occc43)c2=O)c1,.,.,.,.,.,.
N#C/C(=C/c1ccc(O)cc1)C(=O)NCc1ccc(Cl)cc1,.,.,.,103.4,.,.
CCCCc1ccc(-c2csc(/C(C#N)=C\c3ccc(C)o3)n2)cc1,.,.,.,.,.,.
CCOC(=O)C1(CCOc2ccccc2)CCN(C(=O)CCSC)CC1,/,/,/,.,/,.
CC(/C=C1\SC(=Nc2cccnc2)NC1=O)=C\c1ccccc1,.,.,.,.,.,56
Cc1ccc(CC(=O)c2ccc(Cl)cc2)cc1,.,.,.,.,.,.
Cc1ccc(-n2nnnc2C(Cl)c2nnnn2-c2ccc(C)cc2)cc1,/,/,/,110,/,.
N#CCCC(CCC#N)(CCC#N)c1cc[n+](CCc2ccccn2)cc1,.,.,.,.,.,.
c1csc(C(c2nnnn2C2CCCCC2)N2CCN(c3nc4ccccc4s3)CC2)c1 (stereo not given),/,/,/,.,/,.
O=C(CCn1nnnc1CN1CCOCC1)N1CCC(c2ccccc2F)C1 (stereo not given),.,.,.,.,.,.
CC(C)(C)C(=O)NC(NC(=S)Nc1sc2c(c1C#N)CCCC2)C(Cl)(Cl)Cl (stereo not given),.,.,.,.,.,50
Cc1cccc(C(=O)NC(=S)NNC(=O)c2ccc(Cl)cc2)c1,/,/,/,.,/,105.4
Cc1ccc(NC(=S)N=Nc2c(O)[nH]c3ccccc23)cc1,.,.,.,.,.,73.1
CCOc1cc(C)cc2oc(=O)cc(-c3ccccc3)c12,.,.,.,.,.,.
O=C(Nc1ccc(C(=O)N2CCOCC2)cc1)C1CCC1,/,/,/,.,/,/
O=c1oc2ccccc2c(O)c1Sc1ccc(Cl)cc1,.,.,.,.,.,.
O=C(/C=C/Nc1ccccc1O)c1ccco1,.,.,.,.,.,.
O=C(NC(=S)N1CCCCC1c1cccnc1)c1ccc(F)cc1 (stereo not given),.,.,.,.,.,99
CCC(C)(C)NC(=O)C(c1ccccc1Cl)N(Cc1cccnc1)C(=O)CCC(=O)Nc1cc(C)on1 (stereo not given),.,.,.,.,.,.
COc1cccc(-c2sc3cc(OC)c(OC)cc3c2-c2ccc(OCCN3CCCCC3)cc2)c1,.,.,/,.,.,/
CCOc1ccc(NS(=O)(=O)c2coc(C(N)=O)c2)cc1,.,.,.,/,.,.
CCCCc1nc(NCCO)c(C#N)c2c1CCCC2,.,.,.,.,.,.
CC(=O)Nc1nc(NC(=O)/C=C/c2ccccc2)n(-c2ccccc2)n1,.,.,.,.,.,97
SMILES,tim10-1 inh,tim23-1 inh,NLRP3 yeast inh,PfHsp90 yeast 2,TIM10 inh,SKKanGAS inh
Cc1scc(C(=O)N/N=C/c2ccco2)c1C,.,.,.,.,.,.
CC(C)c1ccc(N2C(=O)/C(=C/N(C)C)SC2=S)cc1,.,.,.,.,.,86
CCOC(=O)N1CCN(C(=O)c2ccc3c(c2)NC(=O)/C(=C\c2cccc(C)c2)S3)CC1,.,.,.,.,.,92
Cc1c(C(=O)NC2CCC(C)CC2)oc2ccccc12 (stereo not given),.,.,.,.,.,.
CC(CNC(=S)Nc1cc(F)cc(F)c1)CSc1ccc(Cl)cc1 (stereo not given),.,.,.,.,.,55
CN1C(=O)/C(=C/c2ccccc2Cl)Sc2ccc(C(=O)NCc3cccnc3)cc21,.,.,.,.,.,71.4
O=C(Nc1cccc(NC(=O)c2ccc(Cl)cc2Cl)c1)c1cccnc1,.,.,.,.,.,.
COc1ccccc1C/C(N)=N/OC(=O)COc1ccc(C)cc1,.,.,.,.,.,.
Cc1nn(C(C)C(=O)NC2C(=O)N3C(C(=O)O)=C(CSc4nnnn4C)CSC23)cc1Cl (stereo not given),.,.,.,.,.,100
Oc1cc(-c2ccc(N3CCCCC3)nc2)cc2cccnc12,.,.,.,111,.,/
CN(C)S(=O)(=O)N1CCC(Oc2ccc(C(=O)NC3CCOC(C)(C)C3)cc2)CC1 (stereo not given),.,.,.,.,.,.
CC(C)[C@H](NC(=O)N1CCn2c1nc1ccccc12)C(=O)N[C@@H](C(=O)O)c1ccccc1,.,.,.,.,.,.
CCOC(=O)C1=C(C)NC(=O)NC1c1ccc(-c2ccc(Cl)cc2)o1 (stereo not given),.,.,.,.,.,.
O=C(CN1CCc2ccccc2C1)Nc1ccccc1Cl,.,.,.,.,.,.
Cc1cccc(C(=O)Oc2ccc3ccc(O)cc3c2)c1,.,.,.,.,.,.
CCOc1ccc(CN(C)C(=O)Cc2c[nH]c3ccccc23)cc1,/,/,/,.,/,.
Cc1cc(C)c(C)c(S(=O)(=O)N2CCN(c3ccc(O)cc3)CC2)c1C,.,.,.,.,.,.
CCOC(=O)C1=C(COC(=O)c2cc(OC)c(OC)c(OC)c2)NC(=O)NC1C (stereo not given),.,.,.,.,.,.
Oc1cccc(NC(=S)N=Nc2c(O)[nH]c3ccc(Br)cc23)c1,.,.,.,.,.,89
Cc1ccc(C(=O)N/N=C/c2ccc([N+](=O)[O-])s2)cc1,.,.,.,.,.,?
O=c1cc(-c2ccc([N+](=O)[O-])cc2)nc2cc(-c3ccc(F)cc3)[nH]n12,.,.,.,.,.,68
CCn1c(=O)c(C(=O)NNC(=O)c2ccccc2Br)c(O)c2ccccc21,.,.,.,.,.,90
COc1ccc(Oc2nc(C(F)(F)F)nc3ccccc23)cc1,.,.,.,.,.,52
Cc1ccnc(NC(c2cccnc2)c2ccc3cccnc3c2O)c1 (stereo not given),.,.,.,.,.,?
CCc1nnc(NC(=O)CSc2nnc(CNc3cccc(Cl)c3)n2CC)s1,.,.,.,.,.,.
Cc1ccc2c(c1)N(S(=O)(=O)c1ccc(F)cc1)C(C(C)(C)C)CO2 (stereo not given),.,.,.,.,.,.
CCOC(=O)C(=O)Nc1nc(-c2ccccc2)c(-c2ccccc2)o1,.,.,.,.,.,.
